# Results taken from PubChem BioAssay (EPA / NIEHS).
# The source made the active and inactive calls. The calls were made as follows: active = hit-call score of the fitted dose curve at least 0.9, where 1 is the maximum; inactive = score below 0.9.
# Assay: CCTE_Shafer_MEA_acute_interburst_interval_mean: CCTE's Neural Acute Assay for Mean Interburst Interval, Shafer Lab (AID 2284016);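 also: percent change of mean interburst interval versus each well's own pre-dose baseline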
# Outline: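 MEA recording of spontaneous network bursting in primary rat cortical cultures; mean interburst interval was compared before and after a 40-min compound exposure (0.03-40 uM) and expressed as percent change, relative to DMSO.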
SMILES,outcome,AC50
OCC(CO)n1cnc(-c2ccc(F)cc2)c1-c1ccnc(Oc2ccccc2)n1,inactive,
Cc1c(C)c2c(c(C)c1O)CCC(C)(COc1ccc(CC3SC(=O)NC3=O)cc1)O2 (stereo not given),inactive,
CC(C)COC(=O)CCCCC(=O)OCC(C)C,inactive,
NC(=Nc1ccccc1)Nc1ccccc1,,1.27 µM (active)
CN(C)C(=O)NC1(c2ccccc2)CCN(CCC[C@]2(c3ccc(Cl)c(Cl)c3)CCCN(C(=O)c3ccccc3)C2)CC1,inactive,
CSc1ccc(Oc2ccc(S(N)(=O)=O)cc2CN(C)C)cc1C,inactive,
Cc1cc(Cc2ccc(N)c(C)c2)ccc1N,,35.7 µM (active)
CC1=C(C)S(=O)(=O)CCS1(=O)=O,inactive,
CCN(CC)CCOc1ccc(C(=C(Cl)c2ccccc2)c2ccccc2)cc1,inactive,
COc1ccc(OC(F)(F)F)cc1CN[C@H]1CCCN[C@H]1c1ccccc1,,7.18 µM (active)
O=C(O)CN(CC(=O)O)CC(=O)O,inactive,
Cc1ccc(C(C)(C)C)c(O)c1,inactive,
CN(C)CCCN1c2ccccc2Sc2ccc(Cl)cc21,inactive,
CCc1cc(C2=C(C(=O)O)N(c3ccccc3C(F)(F)F)S(=O)(=O)c3ccccc32)cc2c1OCO2,inactive,
CCCCC(CC)COP(=O)(OCC(CC)CCCC)OCC(CC)CCCC (stereo not given),inactive,
